From ChEMBL document CHEMBL3988442, “University of Dundee, Small-Polar-MMV Screening Library” (2021)

Columns and labels:
[1] = molecular target: T1, Aspartate--tRNA(Asp/Asn) ligase (Mycobacterium tuberculosis (strain ATCC 25618 / H37Rv)) (UniProt P9WFW3); assay: Assay for Asp RNA synthetase-1 from Mycobacterium tuberculosis; type: functional; set-up: scale not given: direction of the effect not stated beside the values; settings: 30 µM; note: in the data most compounds retested in dose-response had high values
T1 sequence (whole entry): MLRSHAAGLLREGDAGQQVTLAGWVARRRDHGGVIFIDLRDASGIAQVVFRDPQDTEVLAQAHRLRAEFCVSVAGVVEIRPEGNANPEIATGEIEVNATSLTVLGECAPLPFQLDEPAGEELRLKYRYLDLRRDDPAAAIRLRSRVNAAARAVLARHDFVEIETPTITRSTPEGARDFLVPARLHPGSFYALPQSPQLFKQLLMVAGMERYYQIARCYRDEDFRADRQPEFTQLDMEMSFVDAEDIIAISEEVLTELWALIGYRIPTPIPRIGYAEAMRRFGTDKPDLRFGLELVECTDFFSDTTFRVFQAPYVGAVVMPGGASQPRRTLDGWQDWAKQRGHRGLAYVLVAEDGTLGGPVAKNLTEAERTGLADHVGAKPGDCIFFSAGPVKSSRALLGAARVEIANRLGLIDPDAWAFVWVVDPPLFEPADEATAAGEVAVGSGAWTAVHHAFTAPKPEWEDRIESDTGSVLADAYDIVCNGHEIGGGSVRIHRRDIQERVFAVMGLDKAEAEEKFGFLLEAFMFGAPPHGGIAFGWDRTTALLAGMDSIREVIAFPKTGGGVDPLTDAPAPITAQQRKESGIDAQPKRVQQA

[2] = molecular target: Shiga toxin 2 (Escherichia coli O157:H7) (UniProt P09385+P09386); assay: E. coli 0.157:H7 Shiga Toxin SOP - stx2 screening assay; type: functional; set-up: scale not given: direction of the effect not stated beside the values; settings: 30 µM

Row | SMILES | Percent Effect [1] | Percent Effect [2]
1 | Cc1nc(C)n(C2CCCN(C(=O)c3ccc(NC4CC4)nc3)C2)n1 (configuration not stated) | -1.66% | -7.5%
2 | COCC1CN(C(=O)COc2ccccc2)Cc2cn(C)nc21 (configuration not stated) | 1.18% | 0.0839%
3 | COc1ccc(OC)c(C(C)Nc2nc3c(C)nn(C)c3c(=O)n2C)c1 (configuration not stated) | 4.76% | -69.5%
4 | CCOc1ncccc1NC(=O)NCC(O)c1ccccc1OC (configuration not stated) | -0.742% | -2.67%
5 | Cc1cc(F)ccc1S(=O)(=O)NCc1cccc(C(=O)N2CCCC2)c1 | -1.3% | 30.6%
6 | COCCn1cc(C(=O)N2CCCC2c2cccc(F)c2)ccc1=O (configuration not stated) | 0.301% | -4.86%
7 | N#Cc1ccc(CN2CCN(C(=O)c3cc(C4CC4)[nH]n3)CC2)cc1 | -2.71% | -17.1%
8 | CC(O)CN1CCN(C(=O)c2ccc(Br)o2)CC1 (configuration not stated) | -2.21% | 22.8%
9 | CC(C)c1nc2c(n1C)CCN(CC(=O)Nc1ccc(Cl)cn1)C2 | 3.34% | -0.161%
10 | CCc1ccc(S(=O)(=O)Nc2cn(C)cc(Br)c2=O)cc1 | -3.18% | -8.3%
11 | Cc1cc(C)cc(-c2ccc(CC3(C(=O)O)CCOCC3)cc2)c1 | 4.9% | -4.63%
12 | CCOc1ccc(NC(=O)NCc2csc(NC)n2)cc1C | -0.262% | -26.6%
13 | c1ccc2c(N3CCCC3Cn3cccn3)ncnc2c1 (configuration not stated) | 0% | -23.1%
14 | CCc1ccccc1NC(=O)N1CCn2cnc(COC)c2C1 | -3.09% | 6.27%
15 | CCc1[nH]ncc1C(=O)N1CCCC(n2ccnc2C(C)C)C1 (configuration not stated) | 4.54% | 5.75%
16 | O=C(Cc1ccccc1Cl)N1CCCC(n2cncn2)C1 (configuration not stated) | -1.83% | -37.6%
17 | CN(C)C(=O)N1C[C@@H]2COC[C@]2(CNS(C)(=O)=O)C1 | -0.382% | -0.0161%
18 | COC[C@@H]1CC[C@H]2[C@H](CCN2S(=O)(=O)c2ccc(OC)cc2)O1 | -2.58% | 1.36%
19 | Cn1cnc2c1C(COCc1cccnc1)N(Cc1ccccn1)CC2 (configuration not stated) | 2.65% | -18.6%
20 | CCc1n[nH]c(C2CN(C(=O)c3nc(C)n4ccccc34)CCO2)n1 (configuration not stated) | 2.55% | -2.71%
21 | O=C(Cc1cccc(Cl)c1)N[C@@H]1CCNC[C@H]1O | -3.06% | 49.4%
